Common to all, as to experiment: NCI-60 one-dose screen, 48 h (100 = growth as untreated, 0 = no growth, -100 = all killed)
Holding throughout (conditions): 10 µM unless noted

Assay [1] concerns NCI-H23 lung.
Assay [2] concerns NCI-H226 lung.
Assay [3] concerns NCI-H322M lung.
Assay [4] relates to HOP-62 NSCLC.
Assay [5] has as its system NCI-H460 lung.
Assay [6] concerns HOP-92 NSCLC.
Assay [7] has as its system NCI-H522 lung.
Assay [8] concerns A549/ATCC NSCLC.
In assay [9] the test system is 786-0 renal.
In assay [10] the test system is COLO 205 colon.
Assay [11] concerns DU-145 prostate.
The subject of assay [12] is K-562 leukemia.
For assay [13], the system named is MALME-3M melanoma.
The test system of assay [14] is MDA-MB-231 breast.
The subject of assay [15] is RXF 393 renal.
The test system of assay [16] is SF-268 CNS.
For assay [17], the system named is SF-295 CNS.
For assay [18], the system named is SF-539 CNS.
The subject of assay [19] is UACC-257 melanoma.
Assay [20] has as its system M14 melanoma.

About 83,000 compounds went through this panel and 20% of them were active in at least one assay; those are over-represented in the sample as a whole.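 Results are percent growth after 48 hours of single-concentration exposure. 100 means growth as in untreated cells, lower positive values show inhibition; negative values down to -100 show cell death.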 A number with no mark means an inactive call. Activity calls are given as the source filed them. How the source made its calls: active means growth percent below 10; inactive means the rest.

Regarding `Cc1c(-c2ccc(C3CCCCC3)cc2)nc2ccc(F)cc2c1C(=O)O`, the growth was 53.5% in assay [1]; 64.1% in [2]; 56.4% in assay [3]; 61.7% in assay [4]; 7.22% (active) in assay [5]; 83.3% in assay [6]. In addition, the growth in assay [7] is 38.5%; in assay [8] it was 21.3%; in assay [9], 38%; in assay [10], 44.2%; in [11], 39.3%; in [12] it was 22.9%. Also, the growth in [13] was 62.1%; in [14], 62.7%; in assay [15], 74.1%; in [16], 42.8%; in assay [17], 2.98% (active); in assay [18] it was 37.1%. Moreover, the growth in assay [19] was 65.2%; in [20] it was 47.9%.
With `Nc1ccn(C2OC(CO)C(O)C2F)c(=O)n1` (stereo not given), the growth is 83.7% in assay [1]; 101% in assay [2]; 107% in [3]; 63.5% in assay [4]; 70.1% in assay [5]; 78.3% in [6]. Moreover, the growth in [7] was 51.4%; in [8], 68%; in [9], 79.9%; in assay [10], 65.1%; in assay [11] it was 89.4%; in assay [12] it was 83.7%. In addition, the growth in assay [13] was 73%; in assay [14], 89.2%; in assay [15], 100%; in [16], 86.3%; in assay [17], 98.6%; in [18], 92.2%. The growth was 95.1% in [19] and 65.4% in assay [20].
As to `CC(C)c1ncc([N+](=O)[O-])n1C`, the growth in [1] is 103%; in assay [2] it was 102%; in assay [3], 126%; in assay [4], 118%; in assay [5], 106%; in [6], 104%. For the same compound, the growth in assay [7] is 96.4%; in assay [8] it was 96.9%; in assay [9], 108%; in [10] it was 108%; in [11], 122%; in assay [12], 123%. Further, the growth in assay [13] was 129%; in assay [14], 118%; in assay [15], 115%; in assay [16], 121%; in assay [17], 127%; in assay [18], 98.2%. Moreover, the growth is 97.2% in assay [19] and 103% in assay [20].
For `Nc1ccccc1SC1CC(=O)N(c2ccc(Cl)c(Cl)c2)C1=O` (stereo not given), the growth was 104% in [1]; 106% in assay [2]; 128% in assay [3]; 96.6% in [4]; 117% in assay [5]; 101% in assay [6]. The growth in [7] is 117%; in assay [8] it was 99.9%; in assay [9], 93.9%; in assay [10], 127%; in [11] it was 113%; in [12], 122%. The growth was 177% in assay [13]; 94.4% in assay [14]; 130% in assay [15]; 97.6% in assay [16]; 127% in assay [17]; 83.1% in assay [18]. Further, the growth in assay [19] is -6.15% (active); in [20], 94.8%.
As to `COc1nc2ccccc2s1`, the growth in assay [1] is 94.7%; in assay [2] it was 97.3%; in assay [3], 111%; in assay [4] it was 114%; in assay [5] it was 99.4%; in assay [6], 99.2%. Also, the growth in [7] was 96.3%; in assay [8], 96.8%; in [9], 104%; in assay [10], 93.1%; in [11], 110%; in assay [12], 102%. In addition, the growth in [13] is 111%; in [14] it was 115%; in assay [15] it was 118%; in [16] it was 101%; in [17] it was 113%; in assay [18] it was 90.7%. In addition, the growth in [19] is 84.8%; in assay [20], 93.5%.
`C=C(C)COc1ccc(C(C)(C)C)cc1`: the growth is 108% in [1]; 95.8% in assay [2]; 102% in [3]; 91.2% in assay [4]; 104% in [5]; 99.3% in assay [6]. The growth in assay [7] was 90.8%; in assay [8], 91.2%; in [9], 101%; in assay [10] it was 104%; in assay [11], 107%; in [12] it was 106%. Also, the growth in assay [13] is 116%; in [14], 102%; in assay [15], 99.5%; in [16], 99.8%; in assay [17], 101%; in assay [18] it was 102%. In addition, the values for the growth in assay [19] and in assay [20] were 82.6% and 102%, respectively.
Regarding `O=C(NCc1ccccc1)c1cccc([N+](=O)[O-])c1`, the growth is 110% in assay [1]; 105% in assay [2]; 96.7% in assay [3]; 94.6% in assay [4]; 103% in assay [5]; 77.8% in assay [6]. Also, the growth in [7] was 84.1%; in assay [8], 88.2%; in assay [9] it was 94.9%; in assay [10], 116%; in [11] it was 104%; in [12], 102%. The growth is 90.5% in assay [13]; 91.1% in [14]; 104% in [15]; 92.6% in assay [16]; 104% in assay [17]; 102% in [18]. The growth in [19] is 88%; in assay [20], 107%.
With `Oc1ccc2ccccc2c1CN1CCOCC1`, the growth is 104% in assay [1]; 105% in assay [2]; 112% in assay [3]; 122% in [4]; 115% in assay [5]; 102% in assay [6]. Besides, the growth in [7] is 110%; in assay [8] it was 99.7%; in assay [9], 109%; in assay [10] it was 106%; in assay [11], 124%; in assay [12], 118%. Further, the growth in assay [13] is 121%; in [14], 109%; in assay [15], 128%; in assay [16], 102%; in assay [17], 110%; in assay [18], 81.4%. Moreover, the growth is 120% in assay [19] and 98% in [20].

(Values after PubChem BioAssay (NCI).)
